TMEM16A inh – blocks the mouse calcium-activated chloride channel TMEM16A. HEK293 TMEM16A/YFP iodide influx fluorescence, ionomycin. normalized B-score (activity score, 25-100; higher = stronger inhibition) at 10 µM. 310,000 compounds, 1.2% hits. AID 588511;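 active means ratio plate-corrected score three or more library SD toward inhibition, starting fluorescence score within five deviations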;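 further: score derived from kinetic fluorescence span divided by baseline fluorescence per well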
ANO1 activ – activators or potentiators of mouse TMEM16A chloride channel; HEK293 TMEM16A/YFP-H148Q/I152L, iodide quench fluorescence; hits give low values; Q8BHY3; B-score at 10 µM; 340,000 compounds, 0.3% hits;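 active means fluorescence-ratio B-score plate-corrected deviation score at least 3 library SD below zero, with starting fluorescence score within 5 deviations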;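 further: channel opened by trigger with iodide after compound preincubation; score built on the fluorescence ratio of max minus min over baseline; more negative score means more quench and so TMEM16A activation or potentiation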
Kir21 inh – blocks the mouse Kir2.1 inward-rectifier potassium channel; HEK293-Kir2.1, FluxOR thallium flux fluorescence; hits give low values; B-score at 10 µM; 310,000 compounds, 0.85% hits;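 active means fluorescence ratio B-score at or below minus 3 SD of library scores, with starting-brightness B-score within 2 SD, cut at about -4.2 in these data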;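 further: channel flux triggered by added potassium and thallium sulfate stimulus; B-score of peak minus minimum fluorescence over baseline after thallium stimulus; more negative B-score means stronger Kir2.1 block with less thallium influx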
KCNK3 inh – human KCNK3 channel inhibition, primary screen; B-score at 10 µM; CHO-KCNK3 thallium flux, FluxOR fluorescence; hits give low values; 340,000 compounds, 0.84% hits; AID 602410;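 active means B-score under library mean minus 4 SD, starting fluorescence ratio at most library mean plus 5 SD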;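 further: more negative B-score means stronger inhibition of thallium flux through KCNK3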
Target sequence (O14649 whole entry, looked up): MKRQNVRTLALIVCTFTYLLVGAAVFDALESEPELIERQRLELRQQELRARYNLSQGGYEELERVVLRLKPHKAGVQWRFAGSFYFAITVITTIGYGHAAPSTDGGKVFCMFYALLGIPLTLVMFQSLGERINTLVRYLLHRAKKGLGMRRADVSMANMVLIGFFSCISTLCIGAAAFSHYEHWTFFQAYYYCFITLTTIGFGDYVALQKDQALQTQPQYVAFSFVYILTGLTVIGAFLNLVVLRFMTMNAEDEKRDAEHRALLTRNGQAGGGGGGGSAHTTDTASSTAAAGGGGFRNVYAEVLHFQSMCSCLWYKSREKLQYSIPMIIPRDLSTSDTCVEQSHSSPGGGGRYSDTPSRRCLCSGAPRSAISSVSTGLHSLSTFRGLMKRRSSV
KCNK9 inh – human KCNK9 channel inhibition. Q9NPC2. B-score at 10 µM. 310,000 compounds, 1.2% hits. HEK293 KCNK9, FluxOR thallium flux fluorescence; hits give low values;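 active means ratio B-score over 3 SD below the library mean, with starting fluorescence within 5 SD of its mean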;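 further: negative B-score means less thallium flux so channel inhibition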
TMEM16A reconf – re-confirmation of mouse TMEM16A chloride channel inhibitors; shares compounds with TMEM16A inh; HEK293 TMEM16A/YFP-H148Q, iodide quench fluorescence; ionomycin added to raise cell calcium; inhibition, % at 10 µM; 2,300 compounds, 39% hits; AID 652189;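 active means mean duplicate percent inhibition, scaled so buffer wells are 0 and the reference blocker 100, over three buffer SD above buffer mean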
TMEM16A Ca cntr – alters calcium mobilization in TMEM16A HEK293 cells, counter-screen; 2,300 compounds, 2% hits; shares compounds with TMEM16A inh; TMEM16A/YFP HEK293, Fluo4 calcium mobilization; calcium response (% of ionomycin), % at 10 µM; AID 652231;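 active means duplicate-averaged calcium signal over 20% of the ionomycin maximum, relative to buffer baseline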;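 further: each well's signal is peak minus trough fluorescence divided by its pre-addition baseline; 0% = buffer wells and 100% = ionomycin wells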
YFP-HEK293 quench – acts in parental YFP-HEK293 cells lacking TMEM16A, counter-screen; shares compounds with TMEM16A inh; iodide YFP quench, ionomycin; YFP ratio F(max-min)/F0 at 10 µM; 2,300 tested, under 10 active; AID 652233;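 active means yellow fluorescent protein signal ratio exceeding the buffer control mean by over 5 SD of those controls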;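 further: ratio is mean of duplicate wells from kinetic YFP trace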
ClC-1 rat inh – rat ClC-1 inhibition, TMEM16A specificity screen; CHO ClC-1-YFP, iodide influx fluorescence quench; iodide control reads 0, buffer control 100; ratio percent, % at 10 µM; shares compounds with TMEM16A inh; 2,300 tested, under 10 active;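 active means duplicate-mean ratio percent above the mean of iodide-only control wells, which defines zero, plus 5 of their SD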;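 further: higher percent means stronger block of ClC-1 iodide influx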
Numbers without * were called inactive; i = inactive; nt = no result given. Most compounds without a hit are left out; they make up all but 3.5% or so of the library.

SMILES | TMEM16A inh | ANO1 activ | Kir21 inh | KCNK3 inh | KCNK9 inh | TMEM16A reconf | TMEM16A Ca cntr | YFP-HEK293 quench | ClC-1 rat inh
Cc1cccc(NC(=O)CCC(=O)Nc2nnc(C(F)(F)F)s2)c1 | i | i | 2 | i | i | nt | nt | nt | nt
O=C(NC1CCCc2c1cnn2-c1ccccc1F)c1ccccn1 (stereo not drawn) | i | i | 1.4 | i | i | nt | nt | nt | nt
Cc1ccc(NC(=O)CN2C(=O)COc3ccc(C)cc32)nc1 | 25* | i | -1.3 | i | i | i | i | -0.89 | -18
N#Cc1nc(COc2ccccc2F)oc1NCCCn1ccnc1 | 100* | nt | 0.7 | i | i | i | i | -1.2 | -8
Cc1cc(C)c(C#N)c(SCc2ccccc2C)n1 | 25* | i | -0.74 | i | i | i | i | -1 | -17
CCOC(=O)C1(Cc2cccc(OC)c2)CCN(C/C=C/c2ccc(OC)cc2)CC1 | 25* | i | -0.32 | i | i | i | i | -1.2 | -18
O=C(O)C1=NN(c2cc(Cl)c(S(=O)(=O)O)cc2Cl)C(=O)C1 | nt | i | nt | i | nt | nt | nt | nt | nt
COc1ccc(S(=O)(=O)N2CCCCC2)cc1NC(=O)CCNC(=O)c1ccco1 | nt | i | nt | i | nt | nt | nt | nt | nt
Cc1ccc(-c2nnc(N3CCN(c4ccccn4)CC3)c3ccccc23)cc1 | 25* | i | -1.2 | i | i | 28%* | i | -0.99 | -17
Cc1ccc(S(=O)(=O)NCc2ccc(C(=O)N3CCN(c4ccc([N+](=O)[O-])cc4)CC3)cc2)cc1 | i | i | -1 | i | i | nt | nt | nt | nt
O=C(O)CN(c1ccccc1F)S(=O)(=O)c1ccccc1 | i | i | 2.3 | i | i | i | i | -1 | -8
CCn1c(SCC(=O)Nc2ccccc2Br)nnc1-c1cnccn1 | i | i | -1.2 | i | i | nt | nt | nt | nt
Cc1occc1C(=O)NNC(=O)Nc1ccc(F)cc1F | i | i | -1 | i | i | nt | nt | nt | nt
CCOC(=O)CNC(=O)CSc1nc2sc(C)c(C)c2c(=O)n1C | i | i | 0.66 | i | i | i | i | -1 | -3
O=S(=O)(c1ccc(Cl)cc1)N1CCN=C1SCc1cccc(Cl)c1 | i | i | -3.9 | i | i | nt | nt | nt | nt
O=S(=O)(Nc1nc2ccccc2nc1Cl)c1ccc2ccccc2c1 | 100* | i | 1.4 | i | i | 28%* | i | -1 | -12
O=C(Nc1ccc(NC(=O)c2cccs2)cc1)c1cccs1 | i | i | 1.1 | i | i | nt | nt | nt | nt
CCOc1cc(/C=C2\N=C(SC)SC2=O)cc([N+](=O)[O-])c1OC(C)=O | 100* | i | -0.5 | i | i | i | i | -0.94 | -3
S=C(NCC1CCCO1)Nc1ccc(Nc2ccccc2)cc1 (stereo not drawn) | 100* | i | 0 | i | i | i | i | -0.84 | -8
O=C(COC(=O)CN1C(=O)c2ccccc2C1=O)Nc1cccc(F)c1 | nt | i | nt | i | nt | nt | nt | nt | nt
NNc1nc(-c2ccccc2)nc(-c2ccccc2)c1Br | i | i | -1.7 | i | i | nt | nt | nt | nt
CCOC(=O)c1oc2ccc(S(=O)(=O)Nc3ccc4c(c3)n(C)c(=O)n4C)cc2c1C | 25* | i | 0.04 | i | i | i | i | -1.3 | -11
COC(=O)c1ccc(CNC(=O)C(NC(=O)c2ccco2)C(C)C)cc1 (stereo not drawn) | i | i | -0.47 | i | i | nt | nt | nt | nt
O=C(Nc1ccc2c(c1)C(=O)N(CC1CCCO1)C2=O)c1ccc(Cl)c(Cl)c1 (stereo not drawn) | 100* | i | 1.2 | i | i | 52%* | i | -0.89 | -26
O=C(COCc1nc2ccccc2c(=O)[nH]1)NC1CCCC1 | 100* | i | -0.21 | i | i | i | i | -1.1 | -8
SMILES | TMEM16A inh | ANO1 activ | Kir21 inh | KCNK3 inh | KCNK9 inh | TMEM16A reconf | TMEM16A Ca cntr | YFP-HEK293 quench | ClC-1 rat inh
c1ccc(Nc2nc(NCc3ccco3)c3ccccc3n2)cc1 | 25* | i | -17* | i | i | 47%* | i | -1.1 | -8
COC(=O)C1=CN(CC2CCCO2)C=C(C(=O)OC)C1c1ccsc1 (stereo not drawn) | 100* | i | 0.57 | i | i | i | i | -1.1 | -15
CNC(=S)N/N=C/c1cn(CCOc2cccc(OC)c2)c2ccccc12 | i | i | 0.52 | i | i | nt | nt | nt | nt
Cc1sc(NC(=O)CSc2nnc3scc(-c4ccccc4)n23)c(C#N)c1C | 25* | i | 0.09 | i | i | i | i | -1.1 | -8
Cc1nc(C)c(-c2csc(NCc3ccco3)n2)s1 | i | i | 0.56 | i | i | nt | nt | nt | nt
Cc1ccc(S(=O)(=O)Oc2ccccc2/C=C2/SC(=O)NC2=O)cc1 | 25* | i | -2 | i | i | i | i | -0.9 | -11
COc1cc2ccccc2cc1C(=O)Nc1ccccc1Cl | 100* | i | -0.78 | i | i | 70%* | i | -0.77 | -16
O=C(/C=C/c1ccc(Cl)cc1)NCCSc1ccccc1 | i | i | 0.91 | i | i | nt | nt | nt | nt
CN1/C(=C\C(=O)c2ccco2)C(C)(C)c2ccccc21 | i | i | 0.46 | i | i | 26%* | i | -0.68 | -2
N#CC(c1ccccc1)c1ccc2c(C(F)(F)F)cc(C(F)(F)F)nc2n1 (stereo not drawn) | 100* | i | 0.42 | i | i | 42%* | i | -0.84 | 16
Cc1ccccc1N1CCN(Cc2ccc([N+](=O)[O-])o2)CC1 | i | i | 2.2 | i | i | nt | nt | nt | nt
CCC(Sc1nc(C)cc(=O)[nH]1)C(=O)Nc1nc(-c2ccccc2)cs1 (stereo not drawn) | 25* | i | -1.7 | i | i | 43%* | i | -1.1 | -10
CCCCN(C(=O)CSCC(=O)Nc1ccc(OC)cc1)c1c(N)n(Cc2ccccc2)c(=O)[nH]c1=O | i | i | -1.3 | i | i | nt | nt | nt | nt
Cc1ccsc1C(C(=O)NC(C)(C)C)N(C(=O)c1csnn1)c1ccccc1 (stereo not drawn) | i | i | 1.1 | i | i | nt | nt | nt | nt
Cc1cccc(CC(Cc2nc3ccccc3[nH]2)c2nc3ccccc3[nH]2)c1 (stereo not drawn) | 100* | i | -0.19 | i | i | 39%* | i | -0.89 | -20
COc1cc(CNCCc2ccccc2F)ccc1OCc1ccc(Cl)nc1 | i | i | -5.1 | i | i | nt | nt | nt | nt
